Records with an inconclusive call do not appear. Calls of active or inactive are those of the source. The call rests on the fitted dose curve; in most records, active means well fitted curve in the direction sought with a large enough effect in the signal ratio in the repeat runs (not every such curve was filed as active); inconclusive means weak or mixed curves, or a change in a side signal; inactive means no such curve, though single readings can be large or run the other way; the % refers to the signal ratio.
Assay: qHTS assay to identify small molecule agonists of the NFkB signaling pathway (AID 1159509)
Details: NFkB-bla ME-180 cells, beta-lactamase FRET ratio, 5 h; series mostly up to 61 µM
Outline: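 NFkB-bla ME-180 cells carry a beta-lactamase reporter under an NF-kB response element. They were plated overnight, then exposed to compounds for 5 h at 37 C. Read-out is LiveBLAzer FRET after 1.5 hr at room temperature (405 nm excitation; 460/530 nm emission).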

Compound	outcome
NNc1ccccc1	inactive
CN(C)NC(=O)CCC(=O)O	inactive
CC(=O)C1CCOC1=O (stereo not given)	inactive
CN(C)C(=O)C(c1ccccc1)c1ccccc1	inactive
CN1C(=O)CCS(=O)(=O)C1c1ccc(Cl)cc1 (stereo not given)	inactive
Cc1ccc(O)c(C)c1	inactive
O=C(O)C1C(C(=O)O)C2(Cl)C(Cl)=C(Cl)C1(Cl)C2(Cl)Cl (stereo not given)	inactive
Nc1ccc([As](=O)(O)O)cc1	inactive
CNC(=O)Oc1cccc2ccccc12	inactive
O=[N+]([O-])c1ccc(Cl)c(Cl)c1	inactive
CNC(=O)O/N=C/C(C)(C)S(C)(=O)=O	inactive
CCCCC(CC)C(=O)Cl (stereo not given)	inactive
CCNc1nc(Cl)nc(NC(C)C)n1	inactive
C=C(C)C(=O)OCC(CC)CCCC (stereo not given)	inactive
Cc1ccc(N)cc1	inactive
Cc1cc(Cl)ccc1OC(C)C(=O)O (stereo not given)	inactive
Cc1cccc(N)c1C	inactive
CCOP(=S)(OCC)Oc1cc(C)nc(C(C)C)n1	inactive
OCC(O)CCl (stereo not given)	inactive
Oc1c(Br)cc(Br)cc1Br	inactive
Cc1cccc(C)c1N	inactive
O=C(O)C(Br)Br	inactive
Cc1ccccc1N	inactive
CN(C)C(=O)Cl	inactive
COC(C)(C)CCCC(C)C/C=C/C(C)=C/C(=O)OC(C)C (stereo not given)	inactive
Cc1cccc(C)c1NC(=O)CN1CCCC1=O	inactive
Oc1ccc(Cl)cc1	inactive
CC(C)(C)C(=O)CCl	inactive
Nc1cc(Cl)cc(Cl)c1	inactive
CSc1nnc(C(C)(C)C)c(=O)n1N	inactive

From PubChem BioAssay (Tox21)
